Rab9 prom act: activates the Rab9 promoter; Potency, µM (highest dose often 9.22 µM), inactives show top-dose activation, negative = inhibition, most hits filed as activators; actives 2.8% (n = 320,000); Huh7 Rab9 promoter-luciferase reporter, luminescence, 24 h; note: % of control where 0% means no effect; nearly all actives have a fitted effect of over 60% in size
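Luciferase signal after 10 min detection reagent at ambient indicates Rab9 promoter upregulation; stably transfected Huh7 cells were treated 24 h with compound in DMSO at 37 °C, 5% CO2.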
SMN2 splice up: increases expression of the SMN2 splice variant | Potency, µM (series often up to 46.1 µM), inactives show at the top dose activity change, positive = activation, most hits filed as activators | HEK293 SMN2-luciferase splicing reporter, luminescence, 30-36 h | AID 1458 | actives 2.8% (n = 210,000); note: % of control where 0% means no effect; nearly all actives have a fitted effect of over 55% in size
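HEK293 cells carry an SMN2 […]–luciferase reporter in which exon 7 inclusion puts luciferase in frame. Cells were plated 10-12 h before compound addition, then incubated 30-36 h at 37C. ONE-Glo luminescence was read; sodium butyrate at 4.5 mM final served as control.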
FLuc modulator: firefly luciferase modulation, counter-screen for miR-21 project. P08659. purified FLuc, Km substrates, luminescence inhibition. Potency, µM (doses to about 57.5 µM), inactives show at the highest dose activity change, negative = inhibition, usual class: inhibitors. actives 6.9% (n = 360,000);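 note: plate controls were vehicle for no effect and reference inhibitor for full effect; nearly all actives have a fitted effect of over 55% in size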
Target sequence (P08659 whole entry, looked up): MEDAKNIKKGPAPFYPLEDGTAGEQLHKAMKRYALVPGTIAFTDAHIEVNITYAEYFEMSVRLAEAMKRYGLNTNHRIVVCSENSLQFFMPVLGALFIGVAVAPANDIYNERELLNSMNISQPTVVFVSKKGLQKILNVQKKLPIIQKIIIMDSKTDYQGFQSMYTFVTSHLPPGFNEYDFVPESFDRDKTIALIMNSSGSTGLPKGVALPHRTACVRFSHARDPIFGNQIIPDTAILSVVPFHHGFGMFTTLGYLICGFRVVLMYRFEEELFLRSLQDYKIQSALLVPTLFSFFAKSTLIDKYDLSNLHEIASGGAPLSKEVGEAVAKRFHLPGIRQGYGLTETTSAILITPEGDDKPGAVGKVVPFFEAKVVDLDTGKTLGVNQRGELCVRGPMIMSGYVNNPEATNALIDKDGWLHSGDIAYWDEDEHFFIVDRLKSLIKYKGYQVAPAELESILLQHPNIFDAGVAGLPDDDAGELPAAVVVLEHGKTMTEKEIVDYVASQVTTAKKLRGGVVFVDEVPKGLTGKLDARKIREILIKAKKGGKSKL
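Purified P. pyralis luciferase, 10 nM final, with Km-level 10 uM D-luciferin and 10 uM ATP in 50 mM Tris acetate pH 7.5, 10 mM Mg acetate, 0.01% Tween-20, 0.05% BSA; 6-point qHTS titration about 60 µM downward; luminescence read.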
NPC1 prom act: activates the NPC1 promoter. Huh7 NPC1 promoter luciferase reporter, 24 h. Potency, µM (top dose mostly 9.22 µM), for inactives: at the top dose activation, hits mostly activators. actives 2.4% (n = 320,000); note: % of control where 0% means no effect; nearly all actives have a fitted effect of over 60% in size
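Quantitative HTS used a cell-based reporter: Huh7 cells stably bearing the NPC1 promoter upstream of luciferase were treated with compounds for 24 h, and promoter activation was read as luminescence.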
ELG1 genotox: induces genotoxicity in HEK293T cells with luciferase-tagged ELG1. HEK293T ELG1-luciferase reporter, luminescence, 16 h. Potency, µM (highest dose often 46 µM), for the others: top-dose activity change, positive = activation, usual class: activators. actives 1.3% (n = 330,000). AID 504466; note: % of control where 0% means no effect; nearly all actives have a fitted effect of over 60% in size
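Cells (2,000/well) expressing the ELG1-luciferase fusion are dosed by pin tool and kept 16 hr at 37 °C, 5% CO2. Signal comes from ONE-Glo luciferase reagent after 30 min at room temperature.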
Luc counter: counter-screen: inhibitors of Kinase-Glo firefly luciferase. actives 0.28% (n = 200,000). AID 1379. Kinase-Glo luciferase, ATP luminescence, 8 min. Potency, µM (highest dose often 38.3 µM), for inactives: at the highest dose activity change, negative = inhibition, hits mostly inhibitors; note: % is set by controls: 0 for no effect and ±100 for the full control effect; nearly all actives have a fitted effect of over 60% in size
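Light output from Kinase-Glo luciferase with luciferin and 10 uM ATP in 50 mM imidazole pH 7.2, KCl, MgCl2, Tween 20, BSA; compound pin-delivered, 8-min ambient incubation, then luminescence read.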
* marks the source's active call; other numbers are inactive results; [ ] = dose if it differs, or a comment. Sampled rows, rich in hits. Any-hit rate of the full collection: about 7.4%. Calls come from the whole dose curve; as a rule, active = well fitted curve in the direction sought with a large enough effect; inconclusive = small, poorly fitted or top-dose-only effect, or another doubt; inactive = no such curve, though single readings can be large; an effect the other way counts as inactive or inconclusive. Potency is the fitted concentration of half-maximal effect.

`COc1cccc(C(=O)C2CN(c3ccccc3)CC2c2ccc(Cl)cc2)c1` (stereo not drawn) gave Rab9 prom act -6%, SMN2 splice up -26%, FLuc modulator 19µM*, NPC1 prom act 1%, ELG1 genotox -8% and Luc counter -1%.
`CCc1ccc(-c2cnc3ccccc3n2)cc1NC(=O)CNC(=O)c1ccccc1` gave Rab9 prom act 4µM*, FLuc modulator 2.7µM*, NPC1 prom act 3.5µM* and ELG1 genotox 3.7µM*.
CC(=O)c1ccc(NC(=O)COc2ccccc2-c2nc(-c3cccc(C)c3)no2)cc1 was read as FLuc modulator -6%.
For O=C1c2ccccc2CCC12N=NCC2c1ccc(Cl)cc1 (stereo not drawn) the results were Rab9 prom act 7%, SMN2 splice up -13%, FLuc modulator 21µM*, NPC1 prom act -4%, ELG1 genotox 0% and Luc counter -3%.
COc1ccc(C(=O)/C=C2/c3ccccc3CC(C)(C)N2C)cc1 was read as Rab9 prom act -14%, SMN2 splice up -15%, FLuc modulator 5.4µM*, NPC1 prom act -34%, ELG1 genotox 9% and Luc counter -2%.
`O=C(COc1ccc(Cl)cc1Cl)NC1CCSC1=O` (stereo not drawn) gave Rab9 prom act 3.5µM*, SMN2 splice up inconclusive, FLuc modulator 11µM*, NPC1 prom act inconclusive, ELG1 genotox 16µM* and Luc counter -2%.
CCCOc1ccc(/C=N/Nc2cc(N3CCOCC3)ncn2)c(O)c1 was read as Rab9 prom act -45%, FLuc modulator -5%, NPC1 prom act -39% and ELG1 genotox 18%.
Cc1c(CC(=O)NCCCC(=O)O)c(=O)oc2cc3c(cc12)CCC(C)(C)O3 was read as Rab9 prom act -33%, FLuc modulator inconclusive, NPC1 prom act -34% and ELG1 genotox -8%.
Screening COc1cc(C(=O)NNC2=NC(C)(C)Cc3cc(C)c(C)cc32)cc(OC)c1OC returned Rab9 prom act -2%, SMN2 splice up 2%, FLuc modulator 2%, NPC1 prom act -2%, ELG1 genotox -2% and Luc counter 2%.
For COc1ccc(OCc2cc(C(=O)NCc3cccc(C)n3)no2)c(Cl)c1 the results were Rab9 prom act inconclusive, FLuc modulator 24µM*, NPC1 prom act inconclusive and ELG1 genotox 26%.
`CCOc1ccccc1N1CC(C(=O)N2CCOCC2)CC1=O` (stereo not drawn) gave Rab9 prom act -1%, FLuc modulator 5%, NPC1 prom act 2% and ELG1 genotox 0%.
For COc1ccc(CCNc2nc(-c3ccncc3)cs2)cc1OC the results were Rab9 prom act 0%, FLuc modulator 21µM*, NPC1 prom act 3% and ELG1 genotox -4%.
Screening O=C(CSc1nc2ccccc2n1Cc1ccccc1Cl)NCc1ccccc1 returned FLuc modulator 1%.
`COc1ccc(NC(=O)/C=C/c2ccc3c(c2)OCO3)cc1` gave Rab9 prom act 3.2µM*, SMN2 splice up 18µM*, FLuc modulator 2.7µM*, NPC1 prom act inconclusive, ELG1 genotox inconclusive and Luc counter -15%.
`CCOC(=O)Cc1nc2ccccc2n(CC#N)c1=O` gave Rab9 prom act -5%, SMN2 splice up 23%, FLuc modulator 0%, NPC1 prom act -3%, ELG1 genotox 4% and Luc counter 2%.
For O=C(Nc1ccc(NC(=S)NC(=O)c2ccccc2F)cc1)c1cccs1 the results were Rab9 prom act 1%, SMN2 splice up 17%, FLuc modulator -5%, NPC1 prom act -2%, ELG1 genotox -12% and Luc counter -1%.
COc1ccc2oc(=O)c(C(=O)N3CCN(C(=O)c4ccccc4)CC3)cc2c1 was read as Rab9 prom act -4%, FLuc modulator 0%, NPC1 prom act -1% and ELG1 genotox -2%.
For O=C(/C=C/c1ccco1)c1ccc(O)cc1 the results were Rab9 prom act inconclusive, SMN2 splice up 6%, FLuc modulator 13µM*, NPC1 prom act 13%, ELG1 genotox inconclusive and Luc counter -10%.
For COc1ccccc1/C=C/C(=O)NCCc1ccccn1 the results were Rab9 prom act 2.8µM*, FLuc modulator 13µM*, NPC1 prom act inconclusive and ELG1 genotox inconclusive.
`Cc1ccc(C(=O)/C=C/c2cc(C#N)n(C)c2C)cc1` gave Rab9 prom act 14%, FLuc modulator 8.5µM*, NPC1 prom act 13% and ELG1 genotox 9%.
`Cc1ncoc1C(=O)Nc1ccc(Oc2ccccc2)cc1` gave Rab9 prom act inconclusive, SMN2 splice up -4%, FLuc modulator 15µM*, NPC1 prom act inconclusive, ELG1 genotox 5% and Luc counter -3%.
Screening C=CCC[C@@H](Cc1ccc(F)cc1)C(=O)OC[C@@H](NC(=O)[C@@H](CC=C)CC(=O)N[C@H](CO)Cc1ccccc1)C(C)(C)C returned ELG1 genotox -4%.
O=C(Nc1nc(-c2ccc(Cl)s2)cs1)c1cccs1 was read as Rab9 prom act 27%, SMN2 splice up 5%, FLuc modulator 11µM*, NPC1 prom act inconclusive, ELG1 genotox 7% and Luc counter 1%.
Screening COc1cc(NC(=O)CCc2c(C)nn(-c3ccc(N4CCOCC4)nn3)c2C)cc(OC)c1OC returned Rab9 prom act 8%, FLuc modulator -19%, NPC1 prom act 0% and ELG1 genotox 1%[9.26 µM].
Screening Cc1nc(SCC(N)=O)c([N+](=O)[O-])[nH]1 returned Rab9 prom act -6%, SMN2 splice up 13%, FLuc modulator -2%, NPC1 prom act -2%, ELG1 genotox -1% and Luc counter 6%.
Cc1nnc(N/N=C\c2ccc(-c3ccccc3[N+](=O)[O-])o2)n1N was read as Rab9 prom act 6%, SMN2 splice up 14%, FLuc modulator inconclusive, NPC1 prom act 13%, ELG1 genotox 5% and Luc counter 0%.
Screening Cc1ccc(-c2nnn(CC(=O)N(c3ccccc3)C(C(=O)NC3CCCC3)c3ccncc3)n2)o1 (stereo not drawn) returned Rab9 prom act -1%, FLuc modulator 4%, NPC1 prom act -3% and ELG1 genotox 21%.
O=C(Nc1ccc2ccccc2c1)c1cnccn1 was read as Rab9 prom act 1µM*, SMN2 splice up 11µM*, FLuc modulator inconclusive, NPC1 prom act 3.5µM*, ELG1 genotox inconclusive and Luc counter -9%.
`Cc1nnsc1C(=O)Oc1ccccc1Cl` gave FLuc modulator 1%.
For Cc1ccc(NC(=O)c2ccc3c(c2)C(=O)N(CC2CCCO2)C3=O)cc1C (stereo not drawn) the results were Rab9 prom act 14%, FLuc modulator 11µM*, NPC1 prom act 0%, ELG1 genotox 2% and Luc counter 0%.

High-throughput results as filed in PubChem BioAssay.
